Measured values: PubChem BioAssay (EPA / NIEHS)
The source made the active and inactive calls. The calls were made as follows: active = hit-call score of the fitted dose curve at least 0.9, where 1 is the maximum; inactive = score below 0.9.

What was measured:
TTR (gene 7276) = test: CCTE_GLTED_hTTR_0.125uM: CCTE's human Transthyretin (hTTR) Inhibition Assay, with 0.125uM TTR, Great Lakes Toxicology and Ecology Division (GLTED) Lab (AID 2284431);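 also: hits lower the fluorescence signal relative to DMSO baseline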
Summary of the method: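 TTR at 0.125uM incubated 2 h with test chemical; displacement of bound ANSA read by fluorescence (ex 380, em 475). Activity is signal loss versus DMSO baseline.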

[1] = CCTE_Padilla_ZF_Score.Position: CCTE's 144 Hour Post-fertilization zebrafish Assay Score for Position, Padilla Lab (AID 2284409)
Summary of the method: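 Wild-type zebrafish embryos (with chorions) exposed singly from 6–8 hpf in sealed wells of Hanks' solution at 26C, rinsed at 5 dpf. At 6 dpf, blinded assessors scored abnormal water-column position by brightfield stereomicroscopy, relative to DMSO.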

[2] = CCTE_Padilla_ZF_Score.Living: CCTE's 144 Hour Post-fertilization zebrafish Assay Score for Viability, Padilla Lab (AID 2284410);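 also: larval death at 6 dpf judged by absent heartbeat or coagulation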
Summary of the method: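 Mortality at 6 dpf, judged as absent heartbeat or coagulation by two blinded observers, after sealed static exposure beginning at 6–8 hpf at 26C. Larvae were rinsed free of chemical at 5 dpf, and activity was fitted relative to DMSO.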

[3] = CCTE_Padilla_ZF_Score.General: CCTE's 144 Hour Post-fertilization zebrafish Assay Score for General Malformation, Padilla Lab (AID 2284411)
Summary of the method: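 Malformation, death and hatching were scored at 6 dpf by two blinded observers under a stereo microscope. Embryos were dosed singly from 6-8 hpf in sealed plates of 10% Hanks' at 26C and rinsed on 5 dpf; DMSO baseline.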

[4] = CCTE_Padilla_ZF_Score.Tail: CCTE's 144 Hour Post-fertilization zebrafish Assay Score for Tail Malformation, Padilla Lab (AID 2284414)
Summary of the method: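 Tail malformations were scored at 6 dpf by two blinded assessors under a stereo microscope. Chorionated embryos had been exposed from 6-8 hpf in sealed wells of 10% Hanks' at 26 C, then rinsed free of chemical at 5 dpf.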

[5] = CCTE_Padilla_ZF_Score.Blood_pooling: CCTE's 144 Hour Post-fertilization zebrafish Assay Score for Blood Pooling, Padilla Lab (AID 2284415)
Description: CCTE_Padilla_ZF_Phenotype_Score is a whole embryo, multiplexed assay using zebrafish ova exposed for 144 hours post fertilization on a 96-well plate.CCTE_Padilla_ZF_Score.Blood_pooling is one of one assay component(s) measured or calculated from the CCTE_Padilla_ZF_Phenotype_Score assay. It is designed to make measurements of zebrafish development as detected with brightfield microscopy of developing zebrafish embryos.Data from the assay component CCTE_Padilla_ZF_Score.Blood_pooling was analyzed into 1 assay endpoints. This assay endpoint, CCTE_Padilla_ZF_Score.Blood_pooling, was analyzed in the positive analysis fitting direction relative to DMSO as the negative control and baseline of activity. Using a type of viability reporter, gain-of-signal activity can be used to understand changes in developmentals as they relate to the whole embryo. To generalize the intended target to other relatable targets, this assay endpoint is annotated to the zebrafish development intended target family, where the subfamily is swim bladder morphogenesis.
Zebrafish husbandry: Wild type adult zebrafish (Danio rerio; undefined outbred stock obtained from Aquatic Research Organisms, Hampton, NH, 03842) were housed in an AAALAC-approved animal facility at 28C with a 14:10 h light: dark cycle (lights on at 08:30 h). […]

[6] = CCTE_Padilla_ZF_Score.Any: CCTE's 144 Hour Post-fertilization zebrafish Assay Score for Any Mortality or Malformation, Padilla Lab (AID 2284416)
Summary of the method: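 Wild-type zebrafish embryos with chorions, one per well in 10% Hanks' from 6–8 hpf, dosed in sealed plates at 26 C, 14:10 h light:dark; rinsed at 5 dpf; blinded scoring at 6 dpf for death or malformation, versus DMSO.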

## CCC(C)c1ccc(O)cc1 (configuration not stated)
TTR (gene 7276)
  AC50: 4.66 µM (active)

## c1ccc(NNc2ccccc2)cc1
TTR (gene 7276)
  AC50: 33.3 µM (active)

## Cc1cc(N=Nc2ccccc2C)ccc1N
TTR (gene 7276)
  AC50: 0.0179 µM (active)

## Nc1ccc(Oc2ccc(N)cc2)cc1
TTR (gene 7276)
  AC50: 17.7 µM (active)

## [Cl-].[Cl-].[Hg+2]
TTR (gene 7276)
  AC50: 6.05 µM (active)

## CS(=O)(=O)NC(=O)c1cc(Oc2ccc(C(F)(F)F)cc2Cl)ccc1[N+](=O)[O-]
TTR (gene 7276)
  AC50: 6.19 µM (active)

## Nc1ccc(N=Nc2ccccc2)cc1
TTR (gene 7276)
  AC50: 0.593 µM (active)

## c1ccc(N=Nc2ccccc2)cc1
TTR (gene 7276)
  AC50: 28 µM (active)

## Nc1cc(Cl)cc(C(=O)O)c1Cl
TTR (gene 7276)
  AC50: 8.24 µM (active)

## CCNS(=O)(=O)C(F)(F)C(F)(F)C(F)(F)C(F)(F)C(F)(F)C(F)(F)C(F)(F)C(F)(F)F
[1]
  outcome: inactive
[2]
  AC50: 22.2 µM (active)
[3]
  AC50: 3.11 µM (active)
[4]
  outcome: inactive
[5]
  outcome: inactive
[6]
  AC50: 3.96 µM (active)
TTR (gene 7276)
  AC50: 1.05 µM (active)

## Brc1ccc(Oc2ccccc2)cc1
TTR (gene 7276)
  AC50: 50 µM (active)
